This passage reports Potency results from PubChem BioAssay (Tox21).

Inconclusive results are not listed. Where a call stands in place of a potency, no number is given. The source made the active and inactive calls. Calls come from the whole dose curve; as a rule, active = well fitted cell-killing curve with a large enough effect in the repeat runs; inconclusive = weak or mixed curves, or effect the other way; inactive = no such curve, though single readings can be large or run the other way.
Potency is the fitted concentration of half-maximal effect.

The assay in a line: qHTS assay to identify small molecule antagonists of the retinoid-related orphan receptor gamma (ROR-gamma) signaling pathway - cell viability counter screen (AID 1159520). Note: nearly all actives have a fitted effect of over 50% in size. Particulars: Tet-on RORgamma CHO cells viability, ATP luminescence, 16 h; series mostly up to 92.4 µM. From the text: U.S. Tox21 Program National Center for Advancing Translational Sciences [NCATS] NIH Chemical Genomics Center [NCGC] U.S. Environmental Protection Agency [EPA] National Institutes of Environmental Health Sciences [NIEHS] National Toxicology Program [NTP] U.S. Food and Drug Administration [FDA] Tox21 Assay Overview: Nuclear steroid hormone receptors are involved in many biological processes including inflammatory responses, cell proliferation, and apoptosis. Environmental factors or compounds disrupting these nuclear receptor pathways and gene expression may promote susceptibility to immunotoxicants and autoimmune diseases. One important group of these expression factors are the retinoid-related orphan receptors. To assess compounds that may interfere with the retinoid-related orphan receptor gamma (ROR-gamma) transcription factor, a cell-based luciferase assay was used. The CHO cell-based assay utilizes a TET-inducible ROR expression factor and ROR response element-LUC reporter gene. Reporter gene activity was induced using Doxycycline Hyclate and measured after 16 hr incubation. Tet-on ROR gamma CHO cells were used to screen against the Tox21 10K compound library for cytotoxicity by measuring the viability of the cells based on the quantitation of the ATP.
Tox21 Assay Protocol Summary: Tet-on ROR gamma CHO cells were dispensed at 1,000 cells in 4 uL of culture medium per well into white wall/solid bottom 1536-well plates using a Multidrop Combi (Thermo Scientific, Waltham, MA) dispenser. Following incubation at 37 C and 5% CO2 for 4 hr, 23 nL of compounds dissolved in DMSO, positive controls or DMSO only were transferred by a Pintool station (Kalypsys, San Diego, CA) and after 2 hr incubation at 37 C, one ul of 1 uM (final concentration) of Doxycycline Hyclate was added to all the wells by using a Flying Reagent Dispenser (FRD) (Aurora Discovery, San Diego, CA). After 16 hr incubation at 37 C and 5% CO2, 5 uL of CellTiter-Glo reagent (Promega Corporation, Madison, WI) was added to each assay plate using FRD. After 30 min incubation at room temperature, luminescence was quantified on a ViewLux plate reader (Perkin Elmer, Waltham, MA).
A general note: In qHTS, concentration-response curves come from the screen itself.
With `O=C(O)C[C@H](NC(=O)OCc1ccccc1)C(=O)O`, the Potency entry is “inactive”.
Under `Oc1c(I)cc(I)c2cccnc12` stands “inactive”; under `COC(=O)CS`, “inactive”.
Take `CC(=O)[C@H]1[C@H](C#N)C[C@H]2[C@@H]3CC=C4C[C@@H](O)CC[C@]4(C)[C@H]3CC[C@@]21C`: the Potency entry was “inactive”.
On to `CN(C)CCN1C(=O)c2ccccc2N(C)c2ccccc21`, for which the Potency result is “inactive”.
Under `CC(=O)c1cc2ccccc2s1` stands “inactive”.
Under `O=C(O)c1ccc(OCCCOc2ccc(C(=O)O)cc2)cc1` stands “inactive”.
For the compound `CN1C(=O)OC(C)(C)C1=O`, the Potency result is “inactive”.
As for `O=C(CCCN1CC=C(n2c(=O)[nH]c3ccccc32)CC1)c1ccc(F)cc1`, the entry is “inactive”; as for `CCC=CC#N`, “inactive”; as for `CCC(OCCCOC)OC(C)=O` (stereo not given), “inactive”.
As for `O[C@@H]1CO[C@H]2[C@@H]1OC[C@@H]2O`, the entry is “inactive”; as for `O=c1[nH]ncc2ccccc12`, “inactive”; as for `O=C=Nc1cccc(C(F)(F)F)c1`, “inactive”.
As for `CC(C)c1nc(CN(C)C(=O)N[C@H](C(=O)N[C@@H](Cc2ccccc2)C[C@H](O)[C@H](Cc2ccccc2)NC(=O)OCc2cncs2)C(C)C)cs1`, the entry is “inactive”.
For `FC(F)(F)c1ccccc1Cl`, the Potency result was “inactive”.
As for `O=C1c2ccccc2C(=O)C1c1ccc(Br)cc1`, the entry is “inactive”; as for `COc1cc(N)c(Cl)cc1C(=O)NC1CCN(CCCOc2ccc(F)cc2)CC1OC` (stereo not given), “inactive”.
As for `CCC(C)COC(C)=O` (stereo not given), the entry is “inactive”; as for `CC1CC(OC(=O)C(O)c2ccccc2)CC(C)(C)N1C` (stereo not given), “inactive”; as for `CC1(C)[C@H](C(=O)O)N2C(=O)C[C@H]2S1(=O)=O`, “inactive”.
On to `CC[C@]1(O)C[C@H]2CN(CCc3c([nH]c4ccccc34)[C@@](C(=O)OC)(c3cc4c(cc3OC)N(C=O)[C@H]3[C@@](O)(C(=O)OC)[C@H](OC(C)=O)[C@]5(CC)C=CCN6CC[C@]43[C@@H]65)C2)C1`, for which the Potency entry was “inactive”.
In the case of `COc1cc(C(=O)NCCCCCC(=O)O)cc(OC)c1OC`, the Potency entry was “inactive”.
As for `CCOC(=O)OC(C)OC(=O)[C@@H]1N2C(=O)[C@@H](NC(=O)[C@H](N)c3ccccc3)[C@H]2SC1(C)C` (stereo not given in full), the entry is “inactive”; as for `O=c1cc(-c2ccccc2)oc2ccc3ccccc3c12`, 27.3 µM (active).
Regarding `O=C1Cc2ccccc2N1c1c(Cl)cccc1Cl`, the Potency result is “inactive”.
As for `CN1C(C(=O)Nc2ccccn2)=C(O)c2sccc2S1(=O)=O`, the entry is “inactive”.
Under `O=C(O)CCc1nc(-c2ccccc2)c(-c2ccccc2)o1` stands “inactive”; under `CO[C@]1(NC(=O)CSC(F)F)C(=O)N2C(C(=O)O)=C(CSc3nnnn3CCO)CO[C@H]21`, “inactive”.
As for `Cc1cc(C)cc(N)c1`, the entry is “inactive”.
In the case of `C[C@@]12CCC[C@H]1[C@@H]1CC[C@H]3C[C@@H](O)CC[C@]3(C)[C@H]1CC2`, the Potency result was “inactive”.
`O=C(O)CCCCCCCCCCCBr`: the Potency result is “inactive”.
Under `O=C(O)CCC(=O)C(=O)O` stands “inactive”.
Under `O=c1[nH]c2ccc(Cl)cc2o1` stands “inactive”; under `OC(CCN1CCCC1)(c1ccccc1)C1CCCCC1` (stereo not given), “inactive”; under `Cc1cc(C)c(N)cc1C`, “inactive”.
For `C=C(C)[C@@H]1CCC2=CCC[C@@H](C)[C@]2(C)C1`, the Potency entry is “inactive”.
Under `C=C/C(C)=C/C/C=C(\C)CCC=C(C)C` stands “inactive”; under `C=C(C)C(=O)OCCOCCOC(=O)C(=C)C`, “inactive”; under `CN(C)CCC=C1c2ccccc2C=Cc2ccccc21`, “inactive”.
